Hit rate of the full screen: of about 69,000 compounds, about 8,600 (12%) showed an effect of 50% or more. The full list was thinned out, with strong results kept by preference.

The assay has as its system Plasmodium berghei. As to the kind of experiment: Screen against P. berghei liver stage (PbLuc), transformed with Luciferase, at 10uM. It is filed as functional, HepG2. The settings on record: tested at 10 uM.
Consider `CC1CCN(Cc2c(C(C)C)[nH]c3ncccc23)CC1`, for which the INHIBITION is 8.12%.

With `CN1C[C@@H](O)[C@]2(CCN(C(=O)OCc3ccccc3)C2)S1(=O)=O`, the INHIBITION was 1.8%.

As to `Cc1cc(C(=O)N2CCCC2c2c(C)nn(C)c2C)no1` (stereo not drawn), the INHIBITION amounted to 23.5%.

On to `Fc1ccc(CN2CCCC(c3nccnc3-n3ccnc3)C2)cc1` (stereo not drawn), for which the INHIBITION came to 6.32%.

In the case of `O=C(c1cnc(-c2ncccn2)s1)N1CCCC1Cn1cccn1` (stereo not drawn), the INHIBITION is on record as -24.3%.

Take `CCc1c(C)nc2n(c1=O)CC(C(=O)Nc1ccccc1C)CS2` (stereo not drawn): the INHIBITION was 42.4%.

On to `Cc1cc(C)n(CC2CN(Cc3ccccn3)CCO2)n1` (stereo not drawn), for which the INHIBITION was determined as 12.415%.

For `O=C([C@H]1C[C@@H]2CCN(C3CCOCC3)C[C@H]2O1)N1CCCC1`, the INHIBITION is on record as 51%.

For the molecule `CN(Cc1ccncn1)C(=O)CCC(=O)NC1CCCC1`, the INHIBITION came out at 39.4%.

In the case of `CN(C)c1cc(CNC(=O)c2cc(F)ccc2F)ccn1`, the INHIBITION is given as -2.53%.

As for `COc1ccccc1OC1CN(C(=O)c2ccc(C(C)=O)s2)C1`, the INHIBITION amounted to 7.3%.

As to `Cc1nc(-c2cc(C(=O)N3CCCN(C)CC3)c3ccccn23)cn1C`, the INHIBITION is recorded as 21.7%.

With `COCCOCC(=O)N1CCc2cc(Cl)cc(Cl)c2C1`, the INHIBITION stood at 1.86%.

On to `CC(Cn1cccn1)NC(=O)NCc1cccnc1OC1CCCC1` (stereo not drawn), for which the INHIBITION was -21.7%.

As for `Cc1c(NC(=O)NCCO)cccc1OC1CCCC1`, the INHIBITION is listed as -2.27%.

As for `CC(=O)Cn1c(C)cc(=O)c2cc(F)ccc21`, the INHIBITION is given as 82.4%.

`Cc1[nH]c2ccc(CNc3cc(C#N)ccn3)cc2c1C`: the INHIBITION is listed as 16.9%.

For the molecule `COCCc1ncc(CNC2(c3ccc(Cl)cc3)CC2)cn1`, the INHIBITION amounted to -57.4%.

As for `O=C(C1CC1)N1CCN(C(=O)C2CC(=O)N(c3ccccc3Br)C2)CC1` (stereo not drawn), the INHIBITION is on record as -56.4%.

Consider `CC(=O)N1CCO[C@@H]2CN(S(=O)(=O)C3CC3)CC[C@@H]2C1`, for which the INHIBITION is on record as 37.6%.

As for `COCc1ccccc1C(=O)N1CCCC1Cn1nc(C)cc1C` (stereo not drawn), the INHIBITION is given as -72.745%.

As for `CCN1CCN(c2ccc(CNC(=O)c3cnn(C)c3C)cn2)CC1`, the INHIBITION is listed as -15.5%.

Take `COCCN(Cc1ccco1)c1ncc(C#N)cc1Cl`: the INHIBITION is recorded as 28%.

Consider `CS(=O)(=O)NC1CCCN(C(=O)NCc2cccc(F)c2)C1` (stereo not drawn), for which the INHIBITION turned out to be 29.4%.

For the molecule `NC(=O)CCCNC(=O)Cc1csc(Cc2ccccn2)n1`, the INHIBITION is 46.6%.

Consider `Cc1cccc(CS(=O)(=O)c2nnc([C@@H](N)Cc3ccccc3)o2)c1`, for which the INHIBITION is 23.1%.

With `CCN1C[C@H]2CCN(C(=O)Nc3ccccc3C)CC[C@H]2S1(=O)=O`, the INHIBITION was 50.6%.

Regarding `Cc1ccc(F)cc1C(=O)N1CCOCC12CCCC2`, the INHIBITION is recorded as 69.1%.

As for `COCCN1CCC2(COCc3cnc(N(C)C)nc32)C1` (stereo not drawn), the INHIBITION is reported as -6.23%.

For `O=C1NC(c2cnc(C3CCC3)s2)Nc2ccccc21` (stereo not drawn), the INHIBITION stood at -90.1%.

As to `O=C(CCc1ccccc1)N1CCC(N2CCNC2=O)CC1`, the INHIBITION came out at 2.61%.

Take `COc1ccc(S(=O)(=O)N2CCC[C@@H]3CN(C(=O)C4CC4)C[C@@H]32)cc1`: the INHIBITION came out at 54%.

With `CC(C(=O)N1CCCCCC1)N1CCN(c2nccs2)CC1` (stereo not drawn), the INHIBITION was 31.1%.

Turning to `CC(C(=O)Nc1ccc2ccccc2c1)N1CCC(n2ccnc2)CC1` (stereo not drawn), the INHIBITION was 48.8%.

On to `Cc1cc(S(=O)(=O)NC(=O)CCc2cccnc2)c(C)s1`, for which the INHIBITION turned out to be 32%.

As for `CCOC[C@@H]1CCC[C@]12CN(S(=O)(=O)c1cn(C)cn1)CCO2`, the INHIBITION is 35.5%.

Regarding `Cc1ccc(Br)cc1S(=O)(=O)NCCc1nnc[nH]1`, the INHIBITION is 23.5%.

Regarding `CN(C)CCOCC1CN(C(=O)N2CCCC2)Cc2ccnn2C1` (stereo not drawn), the INHIBITION stood at 46.6%.

With `CC(Oc1ccccc1)C(=O)N1CCCN(Cc2cscn2)CC1` (stereo not drawn), the INHIBITION is on record as 27.25%.

For the molecule `O=C1CC(c2ccccc2)C2(CCN(Cc3ccncc3)CC2)N1` (stereo not drawn), the INHIBITION is on record as 8.64%.

On to `CNC(=O)c1cn2cc(-c3ccccc3Cl)n(CC3CC3)c(=O)c2n1`, for which the INHIBITION is listed as 33.3%.

`CCC(=O)N1CCc2onc(CNS(C)(=O)=O)c2C1`: the INHIBITION was 69.3%.

Take `C[C@H](O)CNc1cc(-c2ccccc2)ncn1`: the INHIBITION is listed as 26.3%.

Consider `CCNc1ncc(C(=O)N2CCc3c(nc(C)nc3N(C)C)C2)cn1`, for which the INHIBITION was 36.7%.

For the molecule `CCn1cnnc1CNC(=O)N1CCCC1`, the INHIBITION turned out to be -3.2%.

`Cc1ccc(OCc2occc2C(=O)O)cc1`: the INHIBITION worked out at 64.1%.

`COc1cc(NC2CCN(C3CCS(=O)(=O)CC3)CC2)ncn1`: the INHIBITION is recorded as -15%.

On to `CN(C)CCN1CCO[C@@H]2CN(C(=O)c3cccs3)CC[C@@H]2C1`, for which the INHIBITION was 15.9%.

Turning to `Cc1nn(C)c(Cl)c1C(=O)NCc1cccnc1N1CCOCC1`, the INHIBITION is -13%.

`Cc1noc(C)c1CN1CCC(c2nc3cc(Cl)ccc3o2)CC1`: the INHIBITION was found to be 72.3%.

As for `CC(C(=O)NCCCN1CCN(c2ccccc2)CC1)n1cncn1` (stereo not drawn), the INHIBITION amounted to -16%.

With `O=C(CN1CCCCC1)Nc1ncc(Br)cc1Br`, the INHIBITION is given as 27.8%.

Consider `COCCCn1ccc(NCc2ccc(NC(C)=O)cc2)n1`, for which the INHIBITION is 19.7%.

`COc1ccc(S(=O)(=O)N2CCc3ccc(Cl)cc32)cc1C(=O)O`: the INHIBITION worked out at -54.6%.

In the case of `Cn1cc(C(=O)N2CCOc3cc(F)ccc32)ccc1=O`, the INHIBITION was determined as 16.1%.

Regarding `Cc1c(C(C)NC(=O)N2CCN(C3CCCC3)CC2)cnn1C` (stereo not drawn), the INHIBITION was 70.9%.

Turning to `N#Cc1ccc(C(=O)O)nc1C=Cc1cccc(Cl)c1`, the INHIBITION is 10.2%.

With `O=C(c1ccoc1)N1CCN(Cc2ccccc2F)CC1`, the INHIBITION is given as 18.3%.

Take `OCCN1CCN(Cc2coc(-c3cccc(Cl)c3)n2)CC1`: the INHIBITION was determined as 33.3%.

`CC(C)(C)CN1CC(O)CN(C(=O)c2cccc(C(F)(F)F)c2)CC1=O` (stereo not drawn): the INHIBITION is reported as 60.8%.

On to `Cc1ccc2c(c1)CCC2NCc1c(C)nn(C)c1N1CCOCC1` (stereo not drawn), for which the INHIBITION was found to be 33.8%.

Turning to `CCc1nc(CN(C)C2CCN(Cc3cnc(C)cn3)C2)no1` (stereo not drawn), the INHIBITION was determined as 67.5%.

For the molecule `Cc1nc(N)sc1C(=O)N1Cc2ccccc2OC2(CCOCC2)C1`, the INHIBITION is on record as 61.7%.

`Cc1ccc(NC2CCN(C(=O)COCC(F)(F)F)CC2)nn1`: the INHIBITION stood at 53%.

With `Cc1[nH]ccc1C(=O)NC1CCC(N2C(=O)CCC2=O)CC1` (stereo not drawn), the INHIBITION is -86.5%.

With `O=C(Cc1cccc(F)c1)NC1CCCc2cn[nH]c21` (stereo not drawn), the INHIBITION was 18.7%.

Regarding `CC(C)Cc1cc(CNC(=O)c2cccc3c2NCCC3)no1`, the INHIBITION was found to be 44.3%.

As to `O=C(c1c[nH]cn1)N1CCC(F)(F)C2(CCN(c3cnccn3)C2)C1` (stereo not drawn), the INHIBITION is listed as 52.3%.

Take `Cc1cc(C(=O)NCc2ccnc(N3CCN(C)CC3)c2)sc1C`: the INHIBITION was 36.45%.

In the case of `O=C(NC1CCS(=O)(=O)C1)c1cn(C2CC2)c(=O)c2ccccc12` (stereo not drawn), the INHIBITION is on record as 43.9%.

Regarding `O=C(Cc1cccs1)N1C[C@@H]2COC[C@]2(COCc2cccnc2)C1`, the INHIBITION is recorded as 43.9%.

`Cc1cc(O)nc(C2CN(CCO)CCO2)n1` (stereo not drawn): the INHIBITION is 50.8%.

Regarding `CC(C)CC(=O)N1CCCC1c1ccsc1` (stereo not drawn), the INHIBITION is given as -8.66%.

The values above are taken from ChEMBL document CHEMBL4513216, “Probing the Open Global Health Chemical Diversity Library for Multistage-Active Starting Points for Next-Generation Antimalarials” (ACS Infect Dis, 2020).
